Results filed as inconclusive are left out. Active and inactive are the calls of the source. The call rests on the fitted dose curve; in most records, active means well fitted inhibition curve with a large enough effect; inconclusive means small, poorly fitted or top-dose-only effect; inactive means flat fitted curve, though single readings scatter.
Columns and labels:
Assay in all cases: qHTS profiling for inhibitors of Plasmodium falciparum proliferation (AID 504749); further: nearly all actives have a fitted effect of over 60% in size
Conditions in all cases: P. falciparum in erythrocytes, SYBR Green DNA, 72 h; series mostly up to 28.7 µM
CP268 = tested on: CP268
Outline: (§1)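 Infected RBCs, 0.3% parasitemia/2.5% Hct final; cpd 72 h, 37 C, 5% CO2; lysis buffer with saponin/triton/SYBR Green I, o/n RT dark; FI 485/535; norm. to artemisinin (0.29 uM) and DMSO.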

CP269 = tested on: CP269
Outline: as §1

CP286 = tested on: CP286
Outline: as §1

CP291 = tested on: CP291
Outline: as §1

CP297 = tested on: CP297
Outline: as §1

CP305 = tested on: CP305
Outline: as §1

CP315 = tested on: CP315
Outline: as §1

CP325 = tested on: CP325
Outline: as §1

CP329 = tested on: CP329
Outline: as §1

CP335 = tested on: CP335
Outline: as §1

DFO2036 = tested on: DFO2036
Outline: as §1

DIV14 = tested on: DIV14
Outline: as §1

DIV17 = tested on: DIV17
Outline: as §1

DIV30 = tested on: DIV30
Outline: as §1

Dd2 = tested on: Dd2
Outline: as §1

ECU = tested on: ECU
Outline: as §1

FAB9 = tested on: FAB9
Outline: as §1

HB3 = tested on: HB3
Outline: as §1

ICS = tested on: ICS
Outline: as §1

GB4 = tested on: GB4
Outline: as §1

Measured: Potency

O=C(O)CN1C(=O)c2cccc3cccc(c23)C1=O
not listed: GB4
inactive: all other assays above

Cc1ccc(C(C)C)cc2c(C)ccc1-2
not listed: DIV14 | DIV30
inactive: all other assays above

CCOc1ccc2ccccc2c1C(=O)N[C@@H]1C(=O)N2[C@@H]1SC(C)(C)[C@@H]2C(=O)O
inactive: all assays above

CCCCCCCCCCCCCCCCCCOCC(O)CO (stereo not given)
not listed: CP335
inactive: all other assays above

Cc1cccc(C)c1NC(=O)CN(CC(=O)O)CC(=O)O
inactive: all assays above

Cc1cc(C(C#N)c2ccc(Cl)cc2)c(Cl)cc1NC(=O)c1cc(I)cc(I)c1O (stereo not given)
not listed: CP315
inactive: all other assays above

Cc1cc2c(cc1S(N)(=O)=O)S(=O)(=O)CCC2
not listed: CP335
inactive: all other assays above

CCCc1c(OCCCCc2nn[nH]n2)ccc(C(C)=O)c1O
not listed: CP315
inactive: all other assays above

Nc1ccc(S(=O)(=O)Nc2ccc(Cl)nn2)cc1
not listed: CP335 | DFO2036 | Dd2 | ECU | FAB9 | HB3
inactive: all other assays above

O=C(CCCN1CCN(c2ccccn2)CC1)c1ccc(F)cc1
not listed: DIV14 | DIV17
inactive: all other assays above

Reference: PubChem BioAssay (NCATS)
